# Screening data (PubChem BioAssay)
# Sampled rows, rich in hits. Any-hit rate of the full collection: about 4.6%.
# Mdm2 MdmX PPI: disrupts the human Mdm2-MdmX interaction; O15151+Q00987; SaOS-2 split-luciferase Mdm2/MdmX complementation, luminescence; inhibition, % at 8 µM; 330,000 compounds, 3% hits; AID 485346;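 active = inhibition of at least 50% at 8 µM in the primary screen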
# CF NFkB block: blocks PAF-induced NF-kB reporter in cystic fibrosis cells | KKLEB NF-kB-GFP reporter, GFP fluorescence overnight | inhibition, % at 5 µM | 360,000 compounds, 0.86% hits | AID 588850;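 active = at least 50% inhibition at 5 µM, scaled per plate between neutral and stimulator controls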;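 note: PAF is a Pseudomonas aeruginosa culture filtrate used as stimulus; plate controls were PAF-stimulated DMSO wells for no effect and unstimulated DMSO wells for full effect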
# HIF-2a inh: HIF-2a inhibition | 786-0 RCC cells HIF-2a reporter, luciferase luminescence, overnight | inhibition, % at 18.8 µM | 360,000 compounds, 0.72% hits;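 active = inhibition of the luminescence signal of 40% or more relative to plate controls, in a single-dose primary screen at 18.75 µM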
# Peg3 prom inh-1: Peg3 promoter activity inhibition. 360,000 compounds, 1.7% hits. AID 588405. inhibition, % at 20 µM. HeLa PEG-Prom luciferase reporter, luminescence, overnight;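 active = inhibition of at least 50% at 20 µM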
# ABHD5 PLIN5 PPI: blocks binding of human ABHD5 to perilipin-5. 360,000 compounds, 0.78% hits. inhibition, % at 4 µM. Split G. princeps luciferase complementation, luminescence, 4 h. Q00G26+Q8WTS1. AID 602281;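 active = inhibition above the mean inhibition across every tested compound plus 3 SD, cut at about 22% in these data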;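 note: 0% = DMSO only wells and the 100% control is not disclosed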
# KKLEB cytotox: counter-screen for CF NF-kB inhibitors: cytotoxicity; activity change (cytotoxicity), % at 5 µM; 360,000 compounds, 0.36% hits; KKLEB CF airway cells viability, ATPlite luminescence, overnight; active compounds read low; cells stimulated with P. aeruginosa culture filtrate;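 active = corrected activity change at or below -50% at 5 µM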
# Mdm2 MdmX conf-1: human Mdm2/MdmX binding inhibition, confirmed; shares compounds with Mdm2 MdmX PPI; luminescent assay; inhibition, % at 8 µM; 10,000 compounds, 55% hits; in the data active = inhibition above about 40%
# FLuc counter: counter-screen for Mdm2/MdmX inhibitors: full-length luciferase. shares compounds with Mdm2 MdmX PPI. SaOS-2 full-length luciferase counterscreen, luminescence. inhibition, % at 8 µM. 6,200 compounds, 77% hits;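 active = mean inhibition at 8 µM reaching about 37%, which flags the compound as non-specific, limit read from the data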;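 note: p53-null SaOS-2 cells with luciferase driven by a doxycycline-inducible promoter; compound on cells about two nights before reading with doxycycline added after day one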
# Peg3 prom inh-2: Peg3 promoter inhibition confirmation; shares compounds with Peg3 prom inh-1; HeLa PEG-Prom luciferase reporter, luminescence, overnight; inhibition, % at 20 µM; 1,300 compounds, 84% hits; AID 602417;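 active = at 20 µM dose, 40% or more inhibition averaged across four replicates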
# ABHD5 PLIN5 conf: ABHD5-PLIN5 interaction inhibition, confirmed | inhibition, % at 4 µM | biochemical ABHD5-PLIN5 interaction, luminescence | 2,200 compounds, 67% hits | shares compounds with ABHD5 PLIN5 PPI; in the data active = inhibition above about 23%;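 note: 0% = DMSO vehicle wells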
# HNF4 counter: counter-screen for ABHD5-PLIN5 inhibitors: HNF4 split-luciferase | shares compounds with ABHD5 PLIN5 PPI | HNF4 dimerization, luminescence, biochemical | inhibition, % at 4 µM | 2,200 compounds, 77% hits | AID 651674;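 active = mean inhibition across replicate wells exceeding the computed hit threshold, cut at about 13% in these data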;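 note: light from luciferase halves that rejoin when HNF4 fusion proteins dimerize; 0% = DMSO only wells and the 100% control is not given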
# Mdm2 MdmX conf-2: confirmation of inhibitors of human Mdm2/MdmX interaction, set 2. shares compounds with HIF-2a inh. SaOS-2 split-luciferase Mdm2/MdmX complementation, luminescence. inhibition, % at 8 µM. 740 compounds, 99% hits. AID 504601;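 active = mean inhibition of the luminescence signal across two replicates at or above 26 percent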
# HIF-2a inh conf: confirmation of HIF-2a inhibitors | 786-0 RCC cells, HIF-2a luciferase reporter luminescence, overnight | shares compounds with HIF-2a inh | 1,800 compounds, 56% hits | inhibition, % at 18.8 µM;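 active = mean inhibition across four replicates of at least 40 percent at the single tested concentration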
# HIF-1a counter: counter-screen for HIF-2a inhibitors: HIF-1a inhibition in MiaPaCa-2 cells; shares compounds with HIF-2a inh; MiaPaCa-2 HIF-1a luciferase reporter, desferoxamine, overnight; 1,800 compounds, 72% hits; inhibition, % at 18.8 µM;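 active = mean inhibition of the reporter signal across four replicates at the single tested dose of 50% or more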
# Numbers without * were called inactive; . = no result given.
SMILES,Mdm2 MdmX PPI,CF NFkB block,HIF-2a inh,Peg3 prom inh-1,ABHD5 PLIN5 PPI,KKLEB cytotox,Mdm2 MdmX conf-1,FLuc counter,ABHD5 PLIN5 conf,HNF4 counter,Mdm2 MdmX conf-2,HIF-2a inh conf,HIF-1a counter,others
Cn1nnnc1Sc1ncnc2scc(-c3cc4ccccc4o3)c12,100*,83*,97*,100*,29*,-86*,99*,51*,71*,77*,103*,96*,107*,
O=C(O)c1cccc(COc2ccccc2Cl)c1,69*,-19,77*,92*,-6,-6,69*,50*,.,.,78*,93*,36,Peg3 prom inh-2=82*
COC(=O)c1cn[nH]c1NC(=S)Nc1ccccc1C,-8,8,-198,-143,1,-20,.,.,.,.,.,.,.,
CCc1ccc(C(=O)Nc2nc3ccccc3[nH]2)cc1,56*,5,63*,77*,5,-69*,52*,72*,.,.,.,84*,84*,Peg3 prom inh-2=67*
Cc1noc(-c2ccc(Cl)cc2)c1C(=O)O/N=C(\N)c1ccc(C(C)(C)C)cc1,100*,10,0,112*,1,-2,98*,60*,.,.,103*,.,.,Peg3 prom inh-2=98*
c1ccc(-c2nc3ccccn3c2NC2CCCC2)nc1,30,3,-33,-10,-1,-5,.,.,.,.,.,.,.,
O=C(/C=C/c1c(F)cccc1Cl)c1ccc(O)cc1,100*,20,-98,-109,39*,1,97*,32,46*,48*,50*,.,.,
Cn1c(/C=C/c2ccc(Cl)cc2)c([N+](=O)[O-])c(=O)n(C)c1=O,64*,27,63*,15,22*,6,44*,37*,.,.,.,44*,18,
COC(=O)/C=C1\OCc2ccc(C)cc21,.,.,-53,.,10,.,.,.,.,.,.,.,.,
CCSc1nnc(NC(=O)c2nc(S(=O)(=O)Cc3ccc(F)cc3)ncc2Cl)s1,69*,92*,88*,107*,24*,-97*,26,.,80*,49*,.,-29,97*,
COc1ccc(OC(F)(F)F)cc1CC1(C)C(=O)Nc2c(Cl)ccc(Cl)c21 (stereo not drawn),.,-11,9,24,-10,8,.,.,.,.,.,.,.,
CCN=c1scc(-c2ccc(F)cc2)n1/N=C/c1ccccn1,-175,-8,-349,-306,-5,-25,.,.,.,.,.,.,.,
O=C(C[C@@H]1C/C=C\CC[C@@H](Cc2ccc(F)cc2)C(=O)OC[C@@H]2CCCN2C1=O)N[C@H](CO)Cc1ccccc1,23,-18,0,14,17,17,.,.,.,.,.,.,.,
O=C(Nc1cccc(C(F)(F)F)c1)c1csc(-c2ccncc2)n1,1,-32,-36,-28,8,2,.,.,.,.,.,.,.,
